# Laboratory results as given in the supplement of paper PMC6331611.
# ± gives the standard deviation of the averaged measurements. Over roughly 1,600 compounds, “normalized growth (OD600, IQM-normalized) in LPM” has its median near 1; the lowest 2% begin near 0.014. The sample holds the lowest values, similar compounds and a random draw of the others, so the mix is not that of the screen.
# System: Salmonella enterica serovar Typhimurium SL1344
# Assay: normalized growth (OD600, IQM-normalized) in LPM (fraction of plate interquartile mean); higher = more bacterial growth (less inhibition)
# Conditions: LPM pH 5.8; 10 µM; 16 h
row,SMILES,normalized growth
1,[O-][n+]1ccccc1[S-].[O-][n+]1ccccc1[S-].[Zn+2],0.00799 ± 0.00024
2,CC(C)(O)C(Cl)(Cl)Cl,1 ± 0.032
3,C[CH2][Hg][S]c1ccccc1C(=O)[O-].[Na+],0.00984 ± 0.0003
4,NP(N)(=O)NC(=O)c1ccc(F)cc1,1.06 ± 0.017
5,Oc1cc(Cl)ccc1Oc1ccc(Cl)cc1Cl,0.00811 ± 0.00016
6,CC(Cc1ccc(O)cc1)NCC(O)c1cc(O)cc(O)c1 (stereo not given),1.087 ± 0.0059
7,NC(=O)C[S+]([O-])C(c1ccccc1)c1ccccc1 (stereo not given),0.865 ± 0.082
8,CC(=O)[O][Hg][c]1ccccc1,0.0096 ± 0.00029
9,Oc1ccc2c3c1O[C@H]1[C@@H](O)CC[C@@]4(O)[C@@H](C2)N(CC2CCC2)CC[C@]314,0.92 ± 0.12
10,C[N+]12CCC(CC1)C(OC(=O)C(O)(c1ccccc1)c1ccccc1)C2 (stereo not given),1.05 ± 0.026
11,Oc1noc2c1CCNC2,0.948 ± 0.041
12,Cc1ccc(O)cc1.Cc1cccc(O)c1.Cc1ccccc1O,0.955 ± 0.19
13,O=C1CCO1,0.959 ± 0.039
14,CCCCOC(=O)c1ccccc1C(=O)OCCCC,1.363 ± 0.0046
15,O=[N+]([O-])C(Br)(CO)CO,0.786 ± 0.02
16,CC[C@H]1CN2CC[C@H]1C[C@@H]2[C@@H](O)c1ccnc2ccc(OC)cc12,0.912 ± 0.022
17,CC(C)=CC1C(C(=O)OCc2cccc(Oc3ccccc3)c2)C1(C)C (stereo not given),0.894 ± 0.04
18,O=[N+]([O-])O[C@@H]1CO[C@H]2[C@@H]1OC[C@@H]2O,1.11 ± 0.026
19,CCOP(=S)(OCC)Oc1nc(Cl)c(Cl)cc1Cl,1.33 ± 0.11
20,CC(C)C[C@H]1C(=O)N2CCC[C@H]2[C@]2(O)O[C@](NC(=O)[C@@H]3C=C4c5cccc6[nH]c(Br)c(c56)C[C@H]4N(C)C3)(C(C)C)C(=O)N12,0.947 ± 0.03
21,C[N+]1(C)CCCC(OC(=O)C(O)(c2ccccc2)c2ccccc2)C1 (stereo not given),1.1 ± 0.011
22,Oc1ccc(Cl)cc1Cc1cc(Cl)ccc1O,0.895 ± 0.086
23,CCn1cc(C(=O)O)c(=O)c2cc3c(cc21)OCO3,0.00952 ± 0.00073
24,Oc1ccc(Cl)cc1,0.971 ± 0.012
25,O=C([O-])Cc1ccccc1.[Na+],1.14 ± 0.026
